The values below come from PubChem BioAssay (NCATS).

Inconclusive results are not listed. Active and inactive are the calls of the source. Unless noted, calls follow the shape of the dose curve; as a rule, active = well fitted curve in the direction sought with a large enough effect; inconclusive = small, poorly fitted or top-dose-only effect, or another doubt; inactive = no such curve, though single readings can be large; an effect the other way counts as inactive or inconclusive.

For assay [1], the target named is Thyrotropin receptor (Homo sapiens) (UniProt P16473). Nature of the assay: qHTS Assay for Antagonists of the Thyroid Stimulating Hormone Receptor (AID 488980). Also: series mostly up to about 58 µM; 0% is about no effect. A digest of the protocol: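 Cells expressing human TSHR (HEK293) are dispensed in HBSS/HEPES containing 70 uM RO 20-1724, compound is added, then TSH at EC80 (4 nM final). Antibody in lysis buffer follows, 30 minutes at room temperature before HTRF detection.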
Sequence of Thyrotropin receptor (Homo sapiens) (P16473 whole entry, looked up): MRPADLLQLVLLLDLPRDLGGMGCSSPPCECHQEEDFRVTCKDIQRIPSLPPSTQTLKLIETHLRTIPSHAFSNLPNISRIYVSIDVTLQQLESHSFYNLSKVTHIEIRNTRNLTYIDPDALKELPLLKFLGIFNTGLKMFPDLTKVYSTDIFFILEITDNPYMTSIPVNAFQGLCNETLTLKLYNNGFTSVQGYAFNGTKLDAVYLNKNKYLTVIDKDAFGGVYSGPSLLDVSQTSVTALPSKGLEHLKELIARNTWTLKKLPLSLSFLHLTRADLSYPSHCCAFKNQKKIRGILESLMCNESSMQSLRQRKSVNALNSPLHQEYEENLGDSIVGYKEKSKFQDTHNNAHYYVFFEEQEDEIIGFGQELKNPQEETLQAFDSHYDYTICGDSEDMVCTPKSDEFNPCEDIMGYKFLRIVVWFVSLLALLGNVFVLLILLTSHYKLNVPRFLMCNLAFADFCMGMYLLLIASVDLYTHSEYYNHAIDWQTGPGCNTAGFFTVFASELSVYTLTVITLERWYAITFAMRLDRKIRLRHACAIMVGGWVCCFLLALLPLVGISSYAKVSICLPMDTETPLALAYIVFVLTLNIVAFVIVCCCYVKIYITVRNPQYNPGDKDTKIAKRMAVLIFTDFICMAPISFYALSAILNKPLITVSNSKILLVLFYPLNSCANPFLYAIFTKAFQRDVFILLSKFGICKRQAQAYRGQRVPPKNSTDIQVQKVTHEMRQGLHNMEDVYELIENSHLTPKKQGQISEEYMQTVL
In general terms: Quantitative high-throughput screening tests each substance at several concentrations.

For assay [2], the target named is D(1A) dopamine receptor (Homo sapiens) (UniProt P21728). Nature of the assay: HTS Assay for Allosteric Agonists of the Human D1 Dopamine Receptor: Primary Screen for Agonists (AID 488981). Also: potency is read from the fitted curve at half-maximal effect. As to activation: 0% is about no effect. The essentials:
(§1)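 Tetracycline-induced HEK293 Trex D1 cells with forced coupling to calcium, loaded with no-wash calcium dye; kinetic fluorescence read 180 s after compound addition for agonism, then a further 180 s after an EC20 dopamine challenge for potentiation.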

Assay [3] has the same target. Nature of the assay: HTS Assay for Allosteric Agonists of the Human D1 Dopamine Receptor: Primary Screen for Potentiators (AID 488982). Also: 0% is about no effect. The essentials: as §1
Assay [4] has the same target. Nature of the assay: HTS Assay for Allosteric Agonists of the Human D1 Dopamine Receptor: Primary Screen for Antagonists (AID 488983).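 Also: calcium flux response to an EC80 dopamine challenge measured with no-wash dye; nearly all actives have a fitted effect of over 65% in size.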 Also: potency is read from the fitted curve at half-maximal effect. The essentials: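 Tetracycline-induced HEK293 T-REx cells expressing force-coupled D1 were plated overnight at 30 C, dye-loaded for calcium, and read kinetically. Compounds were pinned in, then an EC80 dopamine challenge followed after 180 s to reveal antagonism.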

The target of assay [5] is ATPase family AAA domain-containing protein 5 (Homo sapiens) (UniProt Q96QE3). Nature of the assay: Validation screen for small molecules that inhibit ELG1-dependent DNA repair in human embryonic kidney (HEK293T) cells expressing luciferase-tagged ELG1 (AID 493107).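 Also: cells co-treated with the DNA-damaging agent 5-fluorouridine alongside compound; series mostly up to about 46 µM; % is scaled to controls: 0 for no effect and ±100 for the full control effect; inhibitors lower the ELG1-luciferase luminescence signal; nearly all actives have a fitted effect of over 70% in size.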 The essentials: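 HEK293T cells expressing luciferase-tagged ELG1 were co-treated with 5-fluorouridine and compound or DMSO for 16 hr at 37 °C, 5% CO2. Luciferase activity was then read with ONE-Glo after 30 min at room temperature; suppressed signal indicates blocked ELG1 function.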
Sequence of ATPase family AAA domain-containing protein 5 (Homo sapiens) (Q96QE3 whole entry, looked up, the tested form may be a part): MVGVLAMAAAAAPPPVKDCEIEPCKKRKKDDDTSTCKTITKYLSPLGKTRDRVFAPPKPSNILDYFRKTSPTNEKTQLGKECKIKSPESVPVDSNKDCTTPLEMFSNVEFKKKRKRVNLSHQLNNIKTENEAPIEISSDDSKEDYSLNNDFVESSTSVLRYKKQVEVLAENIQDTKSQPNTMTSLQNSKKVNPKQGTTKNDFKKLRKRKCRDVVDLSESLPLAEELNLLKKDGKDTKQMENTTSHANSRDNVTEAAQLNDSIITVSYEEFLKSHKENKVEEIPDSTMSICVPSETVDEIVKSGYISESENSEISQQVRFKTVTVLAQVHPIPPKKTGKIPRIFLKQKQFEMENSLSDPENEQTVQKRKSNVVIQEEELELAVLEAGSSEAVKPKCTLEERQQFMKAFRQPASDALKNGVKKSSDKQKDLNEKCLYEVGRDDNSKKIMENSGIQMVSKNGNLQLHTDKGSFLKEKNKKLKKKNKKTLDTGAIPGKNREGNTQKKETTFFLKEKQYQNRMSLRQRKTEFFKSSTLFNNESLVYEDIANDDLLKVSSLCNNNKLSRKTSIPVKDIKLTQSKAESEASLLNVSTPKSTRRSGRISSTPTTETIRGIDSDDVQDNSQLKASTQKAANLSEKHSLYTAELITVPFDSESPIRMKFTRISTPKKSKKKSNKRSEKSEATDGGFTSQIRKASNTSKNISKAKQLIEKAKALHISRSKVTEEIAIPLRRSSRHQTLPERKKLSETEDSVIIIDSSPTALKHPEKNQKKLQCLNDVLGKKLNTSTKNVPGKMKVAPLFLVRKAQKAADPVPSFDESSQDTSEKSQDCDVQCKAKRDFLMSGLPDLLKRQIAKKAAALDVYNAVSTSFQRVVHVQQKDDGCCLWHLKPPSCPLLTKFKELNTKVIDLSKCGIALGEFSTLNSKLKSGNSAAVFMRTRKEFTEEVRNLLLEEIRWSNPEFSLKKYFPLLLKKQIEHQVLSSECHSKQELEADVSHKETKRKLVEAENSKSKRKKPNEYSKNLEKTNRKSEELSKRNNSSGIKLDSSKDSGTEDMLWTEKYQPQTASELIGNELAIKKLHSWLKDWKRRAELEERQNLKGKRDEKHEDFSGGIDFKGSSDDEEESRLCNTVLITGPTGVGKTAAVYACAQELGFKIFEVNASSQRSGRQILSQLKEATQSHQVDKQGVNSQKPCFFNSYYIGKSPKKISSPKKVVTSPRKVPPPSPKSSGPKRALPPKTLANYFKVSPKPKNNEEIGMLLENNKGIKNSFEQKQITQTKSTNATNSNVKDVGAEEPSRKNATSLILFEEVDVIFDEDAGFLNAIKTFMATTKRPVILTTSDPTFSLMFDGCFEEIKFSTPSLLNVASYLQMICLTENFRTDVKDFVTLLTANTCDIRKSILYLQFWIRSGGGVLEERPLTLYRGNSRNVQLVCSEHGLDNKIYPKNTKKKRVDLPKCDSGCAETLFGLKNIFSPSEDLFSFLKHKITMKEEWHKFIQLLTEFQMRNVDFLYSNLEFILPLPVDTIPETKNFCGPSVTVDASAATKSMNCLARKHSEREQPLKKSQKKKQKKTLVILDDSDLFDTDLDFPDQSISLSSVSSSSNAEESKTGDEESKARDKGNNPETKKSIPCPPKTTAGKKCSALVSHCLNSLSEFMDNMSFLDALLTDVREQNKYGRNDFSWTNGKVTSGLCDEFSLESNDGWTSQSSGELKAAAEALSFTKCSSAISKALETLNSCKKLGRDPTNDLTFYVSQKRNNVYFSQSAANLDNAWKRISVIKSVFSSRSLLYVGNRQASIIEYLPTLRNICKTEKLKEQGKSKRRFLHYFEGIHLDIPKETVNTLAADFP

Assay [6] addresses Thyrotropin-releasing hormone receptor (Homo sapiens) (UniProt P34981). Nature of the assay: qHTS for Small Molecule Agonists and Allosteric Enhancers of Human TRH Receptor: Validation Screen for Agonists (AID 493127;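 active = calcium activation more than 3 SD above the typical response in the agonist read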;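 also: intracellular calcium rise by fluo-8 fluorescence before TRH EC20 addition; 0% is about no effect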). The settings on record: TRH receptor agonist cell assay; at 2 µM; stronger effect = higher value. A digest of the protocol:
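TRHR-expressing cells were plated overnight in serum-containing medium, then loaded with fluo-8 calcium dye at room temperature for 30 min–1.5 h. After a 10 s baseline, compound was pin-transferred and calcium fluorescence (ex 480/em 530) read kinetically for agonist response.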

Assay [7] in a line: Nrf2 qHTS screen for inhibitors: Validation (AID 493153; active = well fitted inhibition curve with a large enough effect in the main read-out, with a control signal flat, not every such curve was filed as active). Conditions: Potency: luciferase luminescence; viability change: measured here: cytotoxicity max response. A digest of the protocol:
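A549 cells carrying an ARE-driven firefly luciferase reporter, in 5% FBS OPTI-MEM, were treated with compounds in concentration-response for 18-24 h at 37°C. Viability was read by CellTiter-Fluor fluorescence, then Nrf2 activity by luciferase luminescence.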

The nature of assay [8]: Validation screen for small molecules that induce genotoxicity in human embryonic kidney (HEK293T) cells expressing luciferase-tagged ELG1 (AID 493106). Also: 0% is about no effect. A digest of the protocol:
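HEK293T cells expressing luciferase-tagged ELG1 were exposed to compound or DMSO vehicle for 16 hr at 37 °C, 5% CO2. Genotoxic stress raises ELG1 levels, so increased luciferase signal after ONE-Glo addition and 30 min at room temperature marks hits.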

Assay [9] concerns the target ATP-dependent 6-phosphofructokinase (Trypanosoma brucei brucei) (UniProt O15648). Nature of the assay: qHTS Assay to Find Inhibitors of T. brucei phosphofructokinase: hit validation (AID 492961).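 Also: luminescence reports ADP formed as PFK phosphorylates fructose-6-phosphate with ATP; series mostly up to about 51 µM; % is scaled to controls: 0 for no effect and ±100 for the full control effect.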 A digest of the protocol: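 Compounds titrated; %activity normalized to 0x and 1x enzyme controls, curve-fitted. Readout: ADP-Glo luminescence after 45 min room-temperature reaction of 1.25 nM PFK, 0.1 mM ATP, 0.5 mM F6P, pH 8.0.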

Sequence of Thyrotropin-releasing hormone receptor (Homo sapiens) (P34981 whole entry, looked up): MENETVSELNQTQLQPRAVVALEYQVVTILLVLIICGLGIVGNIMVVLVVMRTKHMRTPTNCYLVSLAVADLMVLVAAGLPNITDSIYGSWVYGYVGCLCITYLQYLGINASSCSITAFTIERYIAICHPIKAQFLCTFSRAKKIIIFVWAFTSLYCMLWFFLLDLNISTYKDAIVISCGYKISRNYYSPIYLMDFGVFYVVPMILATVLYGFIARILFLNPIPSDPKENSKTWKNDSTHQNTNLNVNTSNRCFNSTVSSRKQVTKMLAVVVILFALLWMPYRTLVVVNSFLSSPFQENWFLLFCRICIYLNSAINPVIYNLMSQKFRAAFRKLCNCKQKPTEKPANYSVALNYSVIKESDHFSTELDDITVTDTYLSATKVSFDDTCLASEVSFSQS
Sequence of D(1A) dopamine receptor (Homo sapiens) (P21728 whole entry, looked up): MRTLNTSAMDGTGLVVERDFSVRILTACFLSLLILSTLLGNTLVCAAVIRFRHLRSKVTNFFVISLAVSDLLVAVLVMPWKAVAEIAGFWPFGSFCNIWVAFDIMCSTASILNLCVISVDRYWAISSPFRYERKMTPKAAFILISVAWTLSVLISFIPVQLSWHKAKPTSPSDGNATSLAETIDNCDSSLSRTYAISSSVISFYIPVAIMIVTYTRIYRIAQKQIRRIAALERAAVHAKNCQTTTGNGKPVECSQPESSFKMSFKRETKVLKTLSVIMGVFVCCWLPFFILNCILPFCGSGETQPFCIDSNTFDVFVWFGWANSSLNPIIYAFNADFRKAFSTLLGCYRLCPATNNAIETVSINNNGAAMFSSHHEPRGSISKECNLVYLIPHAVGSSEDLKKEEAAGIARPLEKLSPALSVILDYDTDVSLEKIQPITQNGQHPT
Sequence of ATP-dependent 6-phosphofructokinase (Trypanosoma brucei brucei) (O15648 whole entry, looked up): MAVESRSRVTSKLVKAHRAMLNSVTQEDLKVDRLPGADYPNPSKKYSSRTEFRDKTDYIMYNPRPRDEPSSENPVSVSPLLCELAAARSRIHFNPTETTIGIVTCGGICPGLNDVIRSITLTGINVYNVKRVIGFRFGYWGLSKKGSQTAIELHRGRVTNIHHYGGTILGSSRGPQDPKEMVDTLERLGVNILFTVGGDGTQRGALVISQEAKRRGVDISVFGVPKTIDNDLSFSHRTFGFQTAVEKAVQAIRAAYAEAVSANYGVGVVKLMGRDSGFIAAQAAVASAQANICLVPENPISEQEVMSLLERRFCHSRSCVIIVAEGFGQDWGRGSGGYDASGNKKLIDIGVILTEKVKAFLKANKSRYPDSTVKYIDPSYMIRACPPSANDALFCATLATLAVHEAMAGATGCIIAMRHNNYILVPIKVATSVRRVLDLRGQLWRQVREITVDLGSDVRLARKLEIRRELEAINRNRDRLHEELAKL

Consider `OCC1O[C@H](O)C(Cl)C(O)C1O` (stereo partly specified), for which, in [1], the outcome was inactive. In addition, the Potency result in [2], in assay [3], in assay [4], in [5] and in [7] was “inactive” throughout. For the same compound, the activation in [6] is 0.688% (inactive). Further, the viability change in assay [7] amounted to 4.21%.

As for `Ic1ccc(N2CCN(Cc3c[nH]c4ncccc34)CC2)cc1`, in [1], the result was inactive. In addition, the Potency result in [2], in assay [3] and in [4] was “inactive” throughout. Moreover, the activation in [6] was 3.5% (inactive).

Regarding `O=C(O)c1cc(=O)c2c(Cl)cc(Cl)cc2[nH]1`, in [1], the result was inactive. Also, the Potency result in assay [2], in [3], in assay [4], in assay [5] and in assay [7] was “inactive” throughout. Also, the activation in [6] was 1.56% (inactive). For the same compound, in [7], the viability change was -1.84%.

For the compound `CN1CCc2cc(NC(=O)Nc3cccnc3)ccc21`, the compound was called inactive in assay [1]. The Potency result in [2], in assay [3], in assay [4] and in assay [7] was “inactive” in each case. In assay [6], the activation was -2.62% (inactive). In addition, in assay [7], the viability change was -3.61%.

For `O=C1C(SCCO)=C(SCCO)C(=O)c2ccccc21`, in [1], the outcome was inactive. The Potency result in [2] and in [8] was “inactive” in each case. In addition, the Potency in assay [4] is 11.2 µM (active). Besides, the activation in assay [6] was -3.25% (inactive).

Consider `COc1cc(OC)c(/C=C2/C(=O)Nc3ccccc32)c(OC)c1`, for which, in assay [1], the outcome was inactive. Besides, the Potency entry in [2], in [3] and in [4] was “inactive” each time. Further, the activation in assay [6] is 1.38% (inactive).

For `N[C@@H](CC(=O)O)C(=O)O`, the call in [1] was inactive. For the same compound, the Potency result in assay [2], in [3], in [4], in assay [5] and in [7] was “inactive” each time. Moreover, the activation in assay [6] is 1.19% (inactive). Further, in [7], the viability change is -0.666%.

As to `CN(C)CCC(c1ccc(Cl)cc1)c1ccccn1` (stereo unspecified), in assay [1], the compound was classed as inactive. In addition, the Potency result in assay [2], in assay [3], in assay [4] and in assay [7] was “inactive” throughout. The activation in assay [6] is 1.12% (inactive). In [7], the viability change worked out at 7.36%.

Regarding `CCN1/C(=C/C(C)=O)Sc2ccc(OC)cc21`, in [1], the outcome was inactive. The Potency entry in [2], in [3], in assay [4] and in [7] was “inactive” each time. Moreover, in [6], the activation was -4.31% (inactive). For the same compound, the viability change in assay [7] was -5.53%.

`N#C/C(=C\c1ccc(O)c(O)c1)C(=O)c1ccc(O)c(O)c1`: the call in assay [1] was inactive. Further, the Potency entry in assay [2], in assay [3], in [4] and in assay [7] was “inactive” each time. The activation in [6] is -0.562% (inactive). Besides, in assay [7], the viability change was -19.7%.

In the case of `CC(C)NC[C@H](O)COc1cccc2[nH]ccc12`, the outcome in assay [1] was inactive. Besides, the Potency result in assay [2], in [3], in assay [4], in [5] and in assay [7] was “inactive” in each case. In [6], the activation was 1.12% (inactive). The viability change in assay [7] is -1.79%.

With `S=C(S)OC1CC2CC1C1CCCC21` (stereo unspecified), the call in [1] was inactive. Also, the Potency result in [2], in [3], in assay [4], in assay [8] and in [7] was “inactive” throughout. Further, the activation in assay [6] is 0.125% (inactive). Besides, the viability change in assay [7] was determined as 5.78%.

On to `CN1CCc2cccc3c2C1Cc1ccc(O)c(O)c1-3` (stereo unspecified), for which the call in assay [1] was inactive. Besides, the Potency result in assay [2], in [3], in [8] and in [7] was “inactive” in each case. Further, in assay [6], the activation is 0.125% (inactive). Moreover, the viability change in assay [7] was 0.0644%.

Consider `COc1ccccc1CNCCCCCCNCCCCCCCCNCCCCCCNCc1ccccc1OC`, for which the call in assay [1] was inactive. For the same compound, the Potency entry in assay [2], in assay [3], in assay [4], in [8] and in assay [7] was “inactive” in each case. Moreover, the activation in [6] is 0.938% (inactive). Besides, in [7], the viability change was -8.09%.

Turning to `C[C@@H](CN1CCC(Cc2ccccc2)CC1)[C@@H](O)c1ccc(O)cc1`, the compound was called inactive in [1]. Moreover, the Potency entry in assay [2], in assay [3], in [5] and in assay [7] was “inactive” in each case. For the same compound, the Potency in assay [4] is 14.1 µM (active). Also, in assay [6], the activation is 2.75% (inactive). For the same compound, the viability change in [7] was found to be 8.45%.

Regarding `O=C(O)CC[C@@H](C(=O)O)N1C(=O)c2ccccc2C1=O`, the compound was called inactive in [1]. The Potency result in assay [2], in [4], in [8] and in assay [7] was “inactive” each time. Also, the activation in assay [6] was 0.125% (inactive). In assay [7], the viability change turned out to be 9.01%.

As to `NCCCS(=O)(=O)O`, the result in assay [1] was inactive. Also, the Potency result in [2], in [3], in [4], in assay [5] and in assay [7] was “inactive” in each case. Moreover, in assay [6], the activation was 0.5% (inactive). Moreover, in assay [7], the viability change was -7.16%.

For `NO`, the compound was classed as inactive in assay [1]. For the same compound, the Potency result in [2], in assay [3], in assay [4], in assay [8] and in [7] was “inactive” throughout. The viability change in assay [7] is 4.95%.

Take `Cn1cc(C2=C(c3ccc(Cl)cc3Cl)C(=O)NC2=O)c2ccccc21`: the result in assay [1] was inactive. Besides, the Potency in [2] is 14.1 µM (active). In assay [4], the Potency result is “inactive”. Moreover, the activation in assay [6] is 29.6% (inactive). For the same compound, in assay [7], the Potency entry was “inactive” and the viability change is -10.9%.

Take `COc1cccc(OC)c1OCCNCC1COc2ccccc2O1` (stereo unspecified): in assay [1], the result was inactive. The Potency result in assay [2], in assay [3] and in [7] was “inactive” throughout. Moreover, the Potency in [4] is 0.316 µM (active). Further, in assay [6], the activation was -3.69% (inactive). In addition, the viability change in [7] turned out to be 4.98%.

In the case of `CN1CCc2cc(O)c(O)cc2C(c2ccccc2)C1` (stereo unspecified), the call in [1] was inactive. Moreover, the Potency entry in assay [2], in assay [3], in assay [8] and in [7] was “inactive” throughout. For the same compound, the activation in [6] is -0.188% (inactive). Further, the viability change in assay [7] is -7.53%.

`Cn1c(=O)c2[nH]c(-c3ccccc3)nc2n(C)c1=O`: in [1], the compound was called inactive. Also, the Potency entry in assay [2], in assay [3], in assay [4] and in assay [5] was “inactive” throughout. Further, the activation in assay [6] is 0.875% (inactive).

Consider `O=C(O)/C=C/C(O)c1ccc(Cl)cc1` (stereo unspecified), for which the result in [1] and in assay [9] was inactive. For the same compound, the Potency entry in assay [2], in [4], in assay [8], in [5] and in assay [7] was “inactive” each time. The activation in assay [6] was 0.125% (inactive). Further, the viability change in [7] amounted to 2.66%.

For `O=c1[nH]c2cc(Cl)c(Cl)cc2[nH]c1=O`, in assay [1], the outcome was inactive. Further, the Potency entry in [2], in [3], in [4] and in assay [7] was “inactive” each time. In addition, in assay [6], the activation was 0.75% (inactive). In assay [7], the viability change was found to be 9.5%.

`C=CC(N)CCC(=O)O` (stereo unspecified): the call in assay [1] was inactive. In addition, the Potency result in assay [2], in assay [4], in assay [8], in assay [5] and in [7] was “inactive” in each case. Besides, the activation in [6] was -0.0625% (inactive). The viability change in assay [7] was 4.81%.

Consider `NC(N)=NC(=O)c1nc(Cl)c(N2CCCCCC2)nc1N`, for which the call in assay [1] was inactive. Also, the Potency entry in assay [2], in assay [3], in assay [8], in assay [5] and in assay [7] was “inactive” throughout. Moreover, the activation in [6] was 3.31% (inactive). The viability change in assay [7] was -0.682%.
